# FLuc inh: blocks purified firefly luciferase enzyme activity; P08659; purified P. pyralis luciferase, luminescence, biochemical; Potency, µM (series often up to 115 µM), most hits filed as inhibitors; 76,000 compounds, 2.5% hits; further: nearly all actives have a fitted effect of over 65% in size
# Target sequence (P08659 whole entry, looked up): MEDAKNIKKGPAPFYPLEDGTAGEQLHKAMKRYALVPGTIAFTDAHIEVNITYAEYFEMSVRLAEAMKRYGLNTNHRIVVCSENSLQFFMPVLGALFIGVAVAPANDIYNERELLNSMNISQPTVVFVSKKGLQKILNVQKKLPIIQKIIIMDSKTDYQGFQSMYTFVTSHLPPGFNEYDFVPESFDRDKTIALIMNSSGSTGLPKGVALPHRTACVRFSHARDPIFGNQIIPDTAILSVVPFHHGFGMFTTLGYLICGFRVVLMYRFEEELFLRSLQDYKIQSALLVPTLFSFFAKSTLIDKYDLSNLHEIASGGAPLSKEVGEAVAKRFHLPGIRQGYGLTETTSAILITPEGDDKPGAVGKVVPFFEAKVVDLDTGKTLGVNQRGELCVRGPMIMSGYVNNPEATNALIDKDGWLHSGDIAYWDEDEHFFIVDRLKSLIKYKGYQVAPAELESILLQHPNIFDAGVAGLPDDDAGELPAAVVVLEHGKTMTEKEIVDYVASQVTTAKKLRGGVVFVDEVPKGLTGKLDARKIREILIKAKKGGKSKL
#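 Luminescence read by CCD imager after adding enzyme (10nM final) to wells holding compound, titrated in qHTS. Substrates 10uM each D-luciferin and ATP; buffer 50mM Tris acetate pH 7.5, 10mM Mg acetate, Tween-20, BSA.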
# NIH3T3 tox: cytotoxic compounds in NIH 3T3 cells; NIH 3T3 viability, CellTiter-Glo ATP luminescence, 48-72 h; Potency, µM (titrated, usually from 96.7 µM), for inactives: at the highest dose activity change, negative = cytotoxicity, usual class: inhibitors; 94,000 compounds, 4.3% hits; further: nearly all actives have a fitted effect of over 55% in size
#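 Cells were seeded at 400 per well, treated with pin-transferred compound, and kept 48 or 72 hr at 37 °C before CellTiter-Glo addition and luminescence imaging of cellular ATP.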
# hNpr1 antagonist: antagonists of human natriuretic peptide receptor Npr1; P16066; HEK293 hNpr1 GloSensor cGMP, ANP-stimulated luminescence; Potency, µM (highest dose often 46.3 µM), for the others: at the top dose activity change, negative = inhibition, usual class: inhibitors; 76,000 compounds, 1.6% hits; calls by dose curve; further: nearly all actives have a fitted effect of over 60% in size
#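 Compound pre-incubated 30 min at room temperature on GloSensor-loaded HEK293 cells stably carrying hNpr1 and the pGS-40F cGMP biosensor. Stimulation uses hNppA at 0.1 nM final; luminescence is taken at baseline and 20 min post-agonist.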
# HEK293 tox: HEK 293 cell cytotoxicity; HEK 293 viability, ATP luminescence (CellTiter-Glo), 48-72 h; 94,000 compounds, 6.6% hits; Potency, µM (doses to about 115 µM), for inactives: at the highest dose activity change, negative = cytotoxicity, most hits filed as inhibitors; AID 1345083; further: nearly all actives have a fitted effect of over 60% in size
#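 Pintool-delivered compounds were incubated with HEK 293 cells (250 cells/well) at 37 degree Celsius for 48 or 72 hr. ATP-dependent luminescence (CellTiter-Glo) then reported remaining viable cells.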
# * marks the source's active call; other numbers are inactive results; i = inactive; ? = inconclusive; . = not tested or not shown; [ ] = dose if it differs, or a comment. Hits are enriched below; roughly 11% of the tested compounds scored in any of these assays. Unless noted, the call rests on the fitted dose curve; in most records, active means well fitted curve in the direction sought with a large enough effect; inconclusive means small, poorly fitted or top-dose-only effect, or another doubt; inactive means no such curve, though single readings can be large; an effect the other way counts as inactive or inconclusive. On the % scale 0 is the no-effect control and ±100 the full control effect; potency means the concentration at half of the fitted maximal effect.
SMILES,FLuc inh,NIH3T3 tox,hNpr1 antagonist,HEK293 tox
CC1(COc2cccnc2)COc2ccc(C(=O)Nc3cccc(Cl)c3)cc2N1 (stereo not drawn),?,?,28µM*,22µM*
Cc1ccc(Nc2ccnc(N3CCCC3C(=O)N3CCN(C)CC3)n2)cc1 (stereo not drawn),.,-26%,.,-29%
O=C(CCCc1cn[nH]c1)N1CCCC(CCc2c(F)cccc2F)C1 (stereo not drawn),i,?,-21%,50µM*
CCCc1noc(-c2nnn3c2COC(c2ccc(OC)cc2)C3)n1 (stereo not drawn),i,-15%,-30%,-9%
Cc1[nH]cnc1CN1CCc2nc(C(=O)Nc3cccc(C(F)(F)F)c3)oc2CC1,i,?,-4%[70.6 µM],?
O=c1cc2c(nn1Cc1cccc(Br)c1)CCCCC2,32µM*,?,1%,?
O=C(c1ccc2c(c1)OCO2)N1CCC2(CC1)CC(c1cccc(C(F)(F)F)c1)=NO2,i,?,-29%,?
Cn1ncc2c(C(=O)NCc3ccccn3)cc(-c3ccc(F)cc3)nc21,.,-19%,.,?
O=C(c1c(F)cccc1F)N1CCC(n2cc(-c3nc(-c4ccccc4)no3)nn2)CC1,i,?,1.1µM*,?
Cc1nn(-c2ccc(C(F)(F)F)cc2)c(C)c1[C@@H]1C=C[C@@H](NS(=O)(=O)c2cccs2)C1,i,?,-18%,?
Cc1cc(C)c(CNC(=O)c2cc(-c3ccc(CO)cc3)cc3c2OCCN3C)c(=O)[nH]1,i,13µM*,0%[70.6 µM],89µM*
COc1cccc(-c2cc3c(=O)n(CCNC(=O)C4CCCCC4)ccn3n2)c1,?,-24%,?,?
CC(C)N1C(=O)C2(CCCCC2)C1C(=O)NCCCN1CCCc2ccccc21 (stereo not drawn),i,?,4%,79µM*
COC(=O)CNC(=O)C1CCCN(Cc2cccc(-c3cccc(C)c3)c2)C1 (stereo not drawn),.,?,.,-21%
Cc1ccc(CN2CCC3(CC2)COCCN3C(=O)OCc2ccccc2)o1,i,45µM*,1%[70.6 µM],28µM*
O=C1CCCN1CC(=O)N1CCC(C2CCN(Cc3cccc(F)c3F)CC2)C1 (stereo not drawn),i,0%,6%,2%
COc1ccc(C(=O)N2CCC3(CC2)OC(=O)N(Cc2ccccc2F)C3(C)c2ccccc2)cc1 (stereo not drawn),i,35µM*,2%,45µM*
O=Cc1cccc(-c2ccc(C(=O)O)o2)c1,.,i,.,i
COC[C@@H]1[C@H](C(=O)NCc2ccc(C)o2)CCCN1C,.,?,.,-15%
COCCn1cnc2ccc(-c3ccc4c(c3)OCO4)nc2c1=O,?,?,9%[70.6 µM],-4%[172 µM]
O=C(CCCN1C(=O)COc2ccc(C(=O)COc3ccc(F)cc3Cl)cc21)NCC1CC1,i,-18%,-3%,?
Cc1cccc(-c2nc3cc4c(cc3cc2CN2CCC[C@H]2C(N)=O)OCO4)c1,i,?,4%,?
CCC1Oc2ccc(NC(=O)Nc3cccc(OC)c3)cc2CN(Cc2ccc3c(c2)OCO3)C1=O (stereo not drawn),i,?,1%,32µM*
CCOC(=O)[C@H]1C[C@]2(CCCCN(C)C2=O)N(C(=O)Cc2ccc(F)cc2)[C@H]1c1ccco1,.,?,.,-14%
Cc1cc(C)c(CNC(=O)c2nc(-c3cccc(O)c3)cc3[nH]ccc23)c(=O)[nH]1,?,50µM*,3%[70.6 µM],79µM*
SMILES,FLuc inh,NIH3T3 tox,hNpr1 antagonist,HEK293 tox
COc1ccc(-c2ccc3c(n2)CN(C)C(=O)CO3)cc1,?,100µM*,?,?
CCCNC(=O)[C@@H]1Cc2c[nH]c3cccc(c23)[C@H](CC(C)C)N1,i,?,-2%[70.6 µM],50µM*
CC(=O)N1CCC(N2CCC(Cc3ccc(CCC(=O)N(C)C)cc3)CC2)CC1,.,-21%,.,-23%
O=C(c1cc(-c2ccc(F)cc2)nc2ccccc12)N1CCCC(c2nc(C3CCOCC3)no2)C1 (stereo not drawn),?,?,9%,?
CC1=C[C@@H](CN2CCN(c3ccccn3)CC2)[C@H](C(C)C)C[C@H]1Cc1nnc(-c2cncn2C)o1,i,?,-2%,32µM*
CNC(=O)c1cc(C2CC2)nc2c1c(C1CCN(C(=O)c3ccccc3)CC1)nn2C,.,-5%,.,i
O=C(NCc1nnc2c(-c3nc(C4CC4)no3)cccn12)c1ccc(F)cc1,i,-25%,-1%,?
COc1ccc(C(=O)N[C@@H]2CCC[C@@H]2C(=O)NCc2ccccc2C(F)(F)F)cc1,i,-8%,-7%,-35%
COc1cccc(Nc2ncc3c(n2)C(C)(C(=O)NCc2ccc4c(c2)OCO4)CC3)c1 (stereo not drawn),i,?,?,32µM*
O=C1Nc2ccccc2CC12CCN([S+](=O)([O-])c1cccs1)C2 (stereo not drawn),i,-14%,-4%,?
COc1ccc(-c2cc(C(=O)NC3CC3)c3c(C)nn(-c4ccccc4)c3n2)cc1,.,22µM*,.,?
O=C1Cc2c(-c3ccccc3)n[nH]c2CN1CCc1ccncc1,i,?,-2%[70.6 µM],3%[172 µM]
CC(C)C[C@@H]1N[C@H](C(=O)NCCOc2ccccc2)Cc2c[nH]c3cccc1c23,i,28µM*,-29%[70.6 µM],?
c1ccc([C@@H]2C[C@@H]3C[C@H](N4CCN(Cc5ccccn5)CC4)C[C@@H]3CO2)cc1,.,-26%,.,?
Cn1ncc2c(N[C@@H](Cc3ccccc3)C(N)=O)nc(-c3ccncc3)nc21,i,?,0%,32µM*
c1cncc(Cc2noc(C3CN(Cc4ccsc4)C3)n2)c1,i,25µM*,-6%,?
Cc1ccc(C2Cn3cnc(C(=O)N4CCC(C(=O)NCCC5=CCCCC5)CC4)c3CO2)cc1 (stereo not drawn),28µM*,-26%,-10%,-14%
Cc1ccc(CN2CCc3nc(C(C)C)nc(-c4ccc(O)cc4)c3C2)cc1,i,?,1%,?
COc1cccc(-c2cc(C(=O)NCc3c(C)cc(C)[nH]c3=O)c3c(c2)N(C(C)C)CCO3)c1OC,i,?,1%,79µM*
CN1CCCCCC(O)c2cc(C(=O)NCCc3ccccn3)ccc21 (stereo not drawn),45µM*,32µM*,-10%,?
Cc1nn2c(c1-c1ccccc1[S+](C)(=O)[O-])N(C(=O)Cc1ccccc1)CCC2,i,?,1%[70.6 µM],-13%[172 µM]
O=[N+]([O-])c1ccccc1CN1C[C@H](O)C[C@H]1c1nc(Cc2ccc(F)cc2Cl)no1,?,?,1%[70.6 µM],112µM*
COc1ccc2[nH]c(C[C@@H]3C[C@@H](C(C)C)[C@H](CNC(C)=O)C=C3C)nc2n1,i,?,-2%[70.6 µM],71µM*
